Counter-ions that a name gives are not always drawn.
Assays:
U-2932 [1] = experiment: growth inhibition by drug alone (1 - RLU/untreated control) (fraction); higher = stronger inhibition; settings: 177Lu-lilotomab satetraxetan 0 ug/ml
Summary of the method: (§1)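 With or without 18 h pretreatment by a radiolabelled anti-CD37 antibody conjugate (~600 MBq/mg; 0.5 µg/ml RIVA, 1 µg/ml U-2932), RIVA and U-2932 cells were washed and plated at 3,000 cells/well. Pre-printed compound doses were 10/100 nM for RIVA and 10/1,000 nM for U-2932. Growth inhibition uses RealTime-Glo RLU relative to the untreated no-drug wells. The calculation is 1 − RLU/mean of 48 such wells per plate, with reads daily from day 3 after 1 h at 37°C.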

RIVA [2] = experiment: as above; settings: 177Lu-lilotomab satetraxetan 0 ug/ml
Summary of the method: as §1

U-2932 [3] = experiment: growth inhibition by drug plus 177Lu-lilotomab satetraxetan (1 - RLU/untreated control) (fraction); higher = stronger inhibition; settings: 177Lu-lilotomab satetraxetan 1 ug/ml
Summary of the method: as §1

RIVA [4] = experiment: as above; settings: 177Lu-lilotomab satetraxetan 0.5 ug/ml
Summary of the method: as §1

Row | SMILES | growth inhibition by drug alone (U-2932 [1]; 10 nM, time (day): 3) | growth inhibition by drug alone (U-2932 [1]; 10 nM, time (day): 4) | growth inhibition by drug alone (U-2932 [1]; 10 nM, time (day): 5) | growth inhibition by drug alone (U-2932 [1]; 10 nM, time (day): 6) | growth inhibition by drug alone (U-2932 [1]; 1000 nM, time (day): 3) | growth inhibition by drug alone (U-2932 [1]; 1000 nM, time (day): 4) | growth inhibition by drug alone (U-2932 [1]; 1000 nM, time (day): 5) | growth inhibition by drug alone (U-2932 [1]; 1000 nM, time (day): 6) | growth inhibition by drug alone (RIVA [2]; 10 nM, time (day): 3) | growth inhibition by drug alone (RIVA [2]; 10 nM, time (day): 4) | growth inhibition by drug alone (RIVA [2]; 10 nM, time (day): 5) | growth inhibition by drug alone (RIVA [2]; 10 nM, time (day): 6) | growth inhibition by drug alone (RIVA [2]; 100 nM, time (day): 3) | growth inhibition by drug alone (RIVA [2]; 100 nM, time (day): 4) | growth inhibition by drug alone (RIVA [2]; 100 nM, time (day): 5) | growth inhibition by drug alone (RIVA [2]; 100 nM, time (day): 6) | growth inhibition by drug plus 177Lu-lilotomab satetraxetan (U-2932 [3]; 10 nM, time (day): 3) | growth inhibition by drug plus 177Lu-lilotomab satetraxetan (U-2932 [3]; 10 nM, time (day): 4) | growth inhibition by drug plus 177Lu-lilotomab satetraxetan (U-2932 [3]; 10 nM, time (day): 5) | growth inhibition by drug plus 177Lu-lilotomab satetraxetan (U-2932 [3]; 10 nM, time (day): 6) | growth inhibition by drug plus 177Lu-lilotomab satetraxetan (U-2932 [3]; 1000 nM, time (day): 3) | growth inhibition by drug plus 177Lu-lilotomab satetraxetan (U-2932 [3]; 1000 nM, time (day): 4) | growth inhibition by drug plus 177Lu-lilotomab satetraxetan (U-2932 [3]; 1000 nM, time (day): 5) | growth inhibition by drug plus 177Lu-lilotomab satetraxetan (U-2932 [3]; 1000 nM, time (day): 6) | growth inhibition by drug plus 177Lu-lilotomab satetraxetan (RIVA [4]; 10 nM, time (day): 3) | growth inhibition by drug plus 177Lu-lilotomab satetraxetan (RIVA [4]; 10 nM, time (day): 4) | growth inhibition by drug plus 177Lu-lilotomab satetraxetan (RIVA [4]; 10 nM, time (day): 5) | growth inhibition by drug plus 177Lu-lilotomab satetraxetan (RIVA [4]; 10 nM, time (day): 6) | growth inhibition by drug plus 177Lu-lilotomab satetraxetan (RIVA [4]; 100 nM, time (day): 3) | growth inhibition by drug plus 177Lu-lilotomab satetraxetan (RIVA [4]; 100 nM, time (day): 4) | growth inhibition by drug plus 177Lu-lilotomab satetraxetan (RIVA [4]; 100 nM, time (day): 5) | growth inhibition by drug plus 177Lu-lilotomab satetraxetan (RIVA [4]; 100 nM, time (day): 6)
1 | Cc1ccc(C(=O)N(CCCN)[C@@H](c2nc3cc(Cl)ccc3c(=O)n2Cc2ccccc2)C(C)C)cc1 | 0.446 | 0.424 | 0.379 | 0.372 | 0.959 | 0.968 | 0.972 | 0.977 | 0.202 | 0.194 | 0.075 | -0.26 | 0.918 | 0.931 | 0.939 | 0.943 | 0.393 | 0.409 | 0.426 | 0.465 | 0.965 | 0.973 | 0.98 | 0.984 | 0.652 | 0.647 | 0.659 | 0.655 | 0.94 | 0.962 | 0.971 | 0.979
2 | CC[C@@]1(O)C(=O)OCc2c1cc1n(c2=O)Cc2cc3c(CN(C)C)c(O)ccc3nc2-1 [Topotecan HCl] | 0.427 | 0.494 | 0.544 | 0.586 | 0.952 | 0.969 | 0.977 | 0.981 | 0.45 | 0.629 | 0.715 | 0.801 | 0.689 | 0.808 | 0.85 | 0.882 | 0.403 | 0.516 | 0.604 | 0.67 | 0.97 | 0.978 | 0.983 | 0.985 | 0.802 | 0.878 | 0.913 | 0.944 | 0.814 | 0.883 | 0.91 | 0.931
3 | O=C(CCCCCCC(=O)Nc1cccnc1)NO [Pyroxamide] | -0.0932 | -0.0929 | -0.129 | -0.234 | 0.82 | 0.79 | 0.759 | 0.717 | -0.263 | -0.352 | -0.468 | -0.514 | -0.333 | -0.305 | -0.265 | -0.306 | -0.106 | -0.0647 | -0.00568 | 0.0937 | 0.6 | 0.542 | 0.472 | 0.474 | 0.358 | 0.433 | 0.464 | 0.49 | 0.454 | 0.507 | 0.511 | 0.509
4 | CN(NC(=O)CC(=O)NN(C)C(=S)c1ccccc1)C(=S)c1ccccc1 [Elesclomol] | 0.796 | 0.791 | 0.818 | 0.825 | 0.982 | 0.982 | 0.983 | 0.984 | 0.97 | 0.964 | 0.963 | 0.964 | 0.976 | 0.976 | 0.975 | 0.974 | 0.854 | 0.88 | 0.914 | 0.935 | 0.983 | 0.982 | 0.984 | 0.987 | 0.972 | 0.968 | 0.972 | 0.974 | 0.987 | 0.988 | 0.987 | 0.988
5 | CCCC(CCC)C(=O)O [Valproic acid sodium salt (Sodium valproate)] | 0.135 | 0.0829 | -0.0268 | -0.0189 | -0.0134 | 0.0276 | -0.0122 | -0.131 | -0.0545 | -0.0344 | -0.0932 | -0.3 | 0.0331 | 0.00236 | -0.00506 | -0.0995 | 0.0169 | 0.0448 | 0.0823 | 0.106 | -0.06 | 0.0571 | 0.0167 | 0.0659 | 0.442 | 0.551 | 0.566 | 0.583 | 0.469 | 0.539 | 0.543 | 0.523
6 | COc1nc(C)cnc1NS(=O)(=O)c1cccnc1-c1ccc(-c2nnco2)cc1 [Zibotentan (ZD4054)] | -0.02 | -0.0119 | -0.0937 | -0.23 | -0.0348 | -0.00699 | -0.0784 | -0.143 | 0.00676 | -0.0294 | -0.0678 | -0.248 | -0.0338 | -0.0394 | -0.0583 | -0.115 | -0.0217 | 0.0145 | 0.00284 | 0.0711 | -0.0714 | 0.0154 | -0.0042 | -0.0452 | 0.387 | 0.514 | 0.537 | 0.542 | 0.388 | 0.485 | 0.494 | 0.461
7 | N#Cc1ccc(COC[C@H]2O[C@@H](n3c(NCc4ccc(Cl)c(Cl)c4)nc4c(N)ncnc43)[C@H](O)[C@@H]2O)cc1 | 0.115 | 0.0829 | -0.00792 | -0.0103 | 0.0695 | 0.0449 | -0.0886 | -0.0586 | -0.00484 | -0.0139 | -0.22 | -0.465 | -0.367 | -0.326 | -0.323 | -0.395 | -0.0128 | 0.0586 | 0.0723 | 0.037 | 0.12 | 0.128 | 0.109 | 0.165 | 0.498 | 0.574 | 0.59 | 0.586 | 0.472 | 0.543 | 0.557 | 0.551
